# Experiments:
# Settings in all cases: concentration: 1 μM, replicates: in singlicate; n = 1
# SBK1 = test system: SBK1
# SGK2 = test system: SGK2
# SGK3 = test system: SGK3
# SGK = test system: SGK
# SIK2 = test system: SIK2
# SIK = test system: SIK
# SLK = test system: SLK
# SNARK = test system: T1, SNARK
# T1 construct: gene NUAK2
# SNRK = test system: SNRK
# SRC = test system: SRC
# 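Further: KINOMEscan kinase panel screen.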
Compound,%Inh (SBK1) [%],%Inh (SGK2) [%],%Inh (SGK3) [%],%Inh (SGK) [%],%Inh (SIK2) [%],%Inh (SIK) [%],%Inh (SLK) [%],%Inh (SNARK) [%],%Inh (SNRK) [%],%Inh (SRC) [%]
COc1cc2ncnc(Nc3ccc(OCc4ccccc4Br)c(Cl)c3)c2cc1OC.Cl [GI261590],7,11,0,4,12,0,86,0,0,0
O=C(Nc1ccccc1F)NC1CCN(c2ccnc(Nc3ccc(F)cc3)n2)C1 (stereo not shown) [GSK1379722],21,0,0,0,0,0,5,0,0,0
CCCc1ccc(S(=O)(=O)NC2CCN(c3ccnc(Nc4ccc(OC)cc4)n3)C2)cc1 (stereo not shown) [GSK1379737],100,6,0,0,0,0,15,0,0,0
Cc1ccc(C)c(NC(=O)NCCNc2ccnc(Nc3ccc(F)cc3)n2)c1 [GSK1379878],0,0,0,0,0,0,0,0,0,0
Cn1cc(-c2ccc3c(c2)CCN3C(=O)Cc2cccc(C(F)(F)F)c2)c2c(N)ncnc21 [GSK2606414],9,1,21,19,0,0,14,14,1,5
Cl.c1ccc(Cn2ncc3cc(Nc4ncnc5ccccc45)ccc32)cc1 [GW273749],7,0,0,0,0,0,0,10,0,10
O=C(Nc1n[nH]c2nc(-c3ccco3)c(Br)cc12)c1ccc(CN2CCCC2)cc1.O=C(O)[C@H](O)[C@@H](O)C(=O)O [SB-742352],12,1,0,17,3,0,25,0,0,22
FC(F)(F)c1cc(Nc2nccc(-c3c(-c4ccc(Cl)cc4)nn4ncccc34)n2)ccc1Cl [GW829351],0,0,0,0,0,0,0,0,0,0
O=C(c1ccc(-c2cc(-c3c[nH]nc3-c3ccccn3)ccn2)cc1)N1CCCC1 [GW792479],0,8,0,0,12,19,3,0,0,17
COC(=O)c1c(-c2ccccc2)c2cc(Cl)ccc2c(=O)n1Cc1ccc(S(C)(=O)=O)cc1,0,0,9,0,9,2,19,18,0,23
Cc1cccc(-c2nc(Nc3ccc4[nH]nnc4c3)c3ccccc3n2)n1 [GW867587],0,0,0,0,0,0,0,0,0,26
COc1cc2c(Nc3cccc(NC(=O)c4ccccc4)c3)ncnc2cc1OCCCN1CCOCC1 [GSK223810],34,13,1,0,7,0,0,0,0,94.7
O=C(Nc1ccccc1)Nc1ccc(Oc2ccc3nccn3n2)cc1,0,0,3,0,0,0,20,0,0,0
CCC(CC)(CC)n1cnc2c(N)ncnc21 [SKF-97620],51,3,15,0,1,0,24,28,30,0
COc1ccc(NC(=O)Nc2ccc(C)c(-c3ccc(C(=O)Nc4ccncc4)cc3)c2)cc1 [GSK1398475],0,0,10,0,0,7,0,0,0,0
NC(=O)c1sc(-n2cnc3ccccc32)cc1OCc1ccccc1F [GSK1024306],21,0,0,4,0,4,63,29,0,14

# Reference: article PMC5540273 (PLoS ONE, 2017)
